The source of these data is PubChem BioAssay (NCI).

About 83,000 compounds went through this panel and 20% of them were active in at least one assay; those are over-represented in the sample as a whole.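 Single-concentration screen, 48 h exposure, 96-well plates. Endpoint: percent growth. Below 10 = active.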 Calls of active or inactive are those of the source.

The first test concerns U251 CNS. The test is described as follows: NCI-60 one-dose screen, 48 h (100 = growth as untreated, 0 = no growth, -100 = all killed). As to conditions: 10 µM unless noted.
On to `O=C1CC(c2ccc(I)cc2)OC2C=Cc3ccccc3C12` (stereo unspecified), for which the growth was 99.5% (inactive).
In the case of `COc1ccc(NC(=O)Cn2c(/C=C/c3cccc(OC)c3)nc3ccccc3c2=O)cc1`, the growth is -26.5% (active).
On the same count and under the same terms, the same measure for `COc1ccc2[nH]c(=O)c(CSc3ccccc3Nc3nccc(-c4ccc5c(c4)OCO5)n3)cc2c1`: 88.6% (inactive); for `Cc1nc2sccn2c1-c1nnc(SCC(C)C)o1`: 78.2% (inactive); for `O=c1c(-c2nc(-c3ccccc3)c(-c3ccccc3)[nH]2)coc2ccc(F)cc12`: 47.3% (inactive).
For `CCN1C(=O)N(CC)C2NNC(Sc3c(C(=O)O)c4ccccc4n(CCC(C)C)c3=O)=NC21` (stereo unspecified), the growth was 2.04% (active).
Still for that read-out and setting: the same measure for `CCCCNc1ccc2c3c(cccc13)C(=O)N(c1cccc(-c3nn(-c4ccccc4)cc3-c3nc4ccccc4s3)c1)C2=O`: 110% (inactive); for `COc1ccc(C(=O)c2c(N)c(C#N)cn2-c2ccc([N+](=O)[O-])cc2)cc1`: 111% (inactive).
With `COC(=O)c1cc(C(=O)CBr)n2c1ccc1c3ccccc3ccc12`, the growth was 39.4% (inactive).
On the same count and under the same terms, the same measure for `Cc1ccc(C2CC(c3ccc(NC(=S)Nc4ccccc4)cc3)=NN2c2ccc(S(N)(=O)=O)cc2)cc1` (stereo unspecified): 5.8% (active).
The same measure, in the same setting: to `O=C1/C(=C/C=C/c2ccco2)SC(=S)N1CC(=S)C1C=CS(=O)(=O)C1` (stereo unspecified) belongs 88.7% (inactive); to `Oc1ccc(F)c(Nc2nc(SCCN3CCOCC3)nc3c2cnn3CC(Cl)c2ccc(Br)cc2)c1` (stereo unspecified), 21.9% (inactive); to `Fc1ccc(Nc2nnc(-c3c[nH]c4ccccc34)o2)cc1`, 84.8% (inactive).
In the case of `COc1ccc(C(=O)/C=C/c2ccc3c(c2)OCCO3)cc1S(N)(=O)=O`, the growth is 12.2% (inactive).
For `COc1ccc(C(=O)NNC(=O)CSc2nc3sc4c(c3c(=O)n2-c2ccc(Cl)cc2)CCCC4)cc1`, the growth was 42.3% (inactive).
On the same count and under the same terms, the same measure for `c1n[nH]cc1-c1nc2ccc3[nH]ncc3c2c2c1CC1(CC2)COC1`: 39.5% (inactive); for `C#CCN(C)CCCOc1ccc(N(CC)C(=O)c2cc(C(C)C)c(O)cc2O)cc1Cl`: 1.31% (active).
`COc1ccc2c(c1)c(-c1cc(N)n3nc(-c4c[nH]c5ccccc45)cc3n1)cn2C`: the growth was -87.8% (active).
The same measure, in the same setting: to `COc1sc(/C=N/NC(=O)c2[nH]c3ccc(Br)cc3c2-c2ccccc2)cc1Br` belongs -11.2% (active); to `COc1ccc(C(=O)c2cc(C(C)=O)c3c(C)cc(C)cn23)cc1`, 32.4% (inactive).
Regarding `COc1ccc(N=Nc2c(N)nn3c(-c4ccc5c(c4)C=S=C5)ccnc23)cc1`, the growth was 34.5% (inactive).
Regarding `Cn1cc(-c2cc3nc(-c4cn(C)c5ncccc45)cc(N)n3n2)c2cc(F)ccc21`, the growth is -41.8% (active).
Same read-out and setting: the same measure for `O=C(COc1ccc(/C=C2/C(=O)Nc3ccc(Cl)cc32)cc1)Nc1ccc(Br)cc1`: -88.4% (active); for `Cc1ccc2nc(COc3ccc(C(=O)NNC(=O)Nc4ccc(Cl)c(C(F)(F)F)c4)cc3)[nH]c2c1`: -1.34% (active).
As to `COc1ccc(N=Nc2c(N)nn3c(-c4ccc(F)cc4)ccnc23)cc1`, the growth was 69.8% (inactive).
With `COc1cc(/C=C/C(=O)c2cnn(-c3cc(=O)[nH]c4ccc(C)cc34)c2C)cc(OC)c1OC`, the growth is -85% (active).
On to `COc1ccc(-c2cc(C(=O)OCc3ccc(Br)cc3)nn2-c2ccc(S(C)(=O)=O)cc2)cc1OC`, for which the growth is 86.1% (inactive).
On the same count and under the same terms, to `Cc1ccc(C(=O)Nc2cc(-n3ccnc3)cc(C(F)(F)F)c2)cc1-n1cc(-c2cnc3cccnn23)nn1` belongs 112% (inactive).
Still for that read-out and setting: the same measure for `COc1cc(/C=C/C(=O)c2ccc(S(=O)(=O)NCCNc3nc(N(C)C)nc(N4CCOCC4)n3)cc2)cc(OC)c1OC`: -100% (active); for `O=C(N/N=C/c1ccsc1)c1[nH]c2ccc(Br)cc2c1-c1ccccc1`: -89.1% (active).
On the same count and under the same terms, to `Cc1[nH]nc2ccc3nc(-c4cnn(CCO)c4)c4c(c3c12)CCCC4` belongs 57.2% (inactive); to `CCOC(=O)/C(F)=C/C1CC1C1CCN(C(=O)OC(C)(C)C)CC1` (stereo unspecified), 99.8% (inactive); to `O=C(Nc1nc2ccccc2s1)Nc1ccccc1Cl`, 55.7% (inactive).
With `C/C(=N\Nc1ccc(C(=O)O)cc1)c1cnn(-c2cc(=O)[nH]c3ccc(C)cc23)c1C`, the growth was 102% (inactive).
As to `OC1CCC(Cn2c(C(F)(F)F)cc3c(Cl)ncnc32)CC1` (stereo unspecified), the growth is 11.6% (inactive).
Regarding `Cc1nn(-c2ccccc2)c2nc(C)n(C(=O)N/N=C/c3ccccc3)c(=O)c12`, the growth was 95.5% (inactive).
The same measure, in the same setting: the same measure for `COc1cc(CNC(=O)C[C@H](C)CCC=C(C)C)ccc1OCc1cn(-c2ccc(Cl)cc2Cl)nn1`: 54.4% (inactive).
For the compound `Clc1ccccc1Nc1nnc(-c2c[nH]c3ccccc23)o1`, the growth is 7.39% (active).

Another test deals with PC-3 prostate. The description is as above. As to conditions: 10 µM unless noted.
`O=C1CC(c2ccc(I)cc2)OC2C=Cc3ccccc3C12` (stereo unspecified): the growth is 101% (inactive).
With `COc1ccc(NC(=O)Cn2c(/C=C/c3cccc(OC)c3)nc3ccccc3c2=O)cc1`, the growth was 73.9% (inactive).
With `COc1ccc2[nH]c(=O)c(CSc3ccccc3Nc3nccc(-c4ccc5c(c4)OCO5)n3)cc2c1`, the growth is 68.1% (inactive).
Take `Cc1nc2sccn2c1-c1nnc(SCC(C)C)o1`: the growth was 83.1% (inactive).
Still for that read-out and setting: to `O=c1c(-c2nc(-c3ccccc3)c(-c3ccccc3)[nH]2)coc2ccc(F)cc12` belongs 41.9% (inactive).
For the compound `CCN1C(=O)N(CC)C2NNC(Sc3c(C(=O)O)c4ccccc4n(CCC(C)C)c3=O)=NC21` (stereo unspecified), the growth was 26.1% (inactive).
Take `CCCCNc1ccc2c3c(cccc13)C(=O)N(c1cccc(-c3nn(-c4ccccc4)cc3-c3nc4ccccc4s3)c1)C2=O`: the growth is 87.7% (inactive).
For `COc1ccc(C(=O)c2c(N)c(C#N)cn2-c2ccc([N+](=O)[O-])cc2)cc1`, the growth was 109% (inactive).
Still for that read-out and setting: the same measure for `COC(=O)c1cc(C(=O)CBr)n2c1ccc1c3ccccc3ccc12`: 53.1% (inactive).
The same measure, in the same setting: the same measure for `Cc1ccc(C2CC(c3ccc(NC(=S)Nc4ccccc4)cc3)=NN2c2ccc(S(N)(=O)=O)cc2)cc1` (stereo unspecified): 7.16% (active).
Same read-out and setting: to `O=C1/C(=C/C=C/c2ccco2)SC(=S)N1CC(=S)C1C=CS(=O)(=O)C1` (stereo unspecified) belongs 96.7% (inactive); to `Oc1ccc(F)c(Nc2nc(SCCN3CCOCC3)nc3c2cnn3CC(Cl)c2ccc(Br)cc2)c1` (stereo unspecified), 7.79% (active).
For `Fc1ccc(Nc2nnc(-c3c[nH]c4ccccc34)o2)cc1`, the growth was 70.8% (inactive).
Same read-out and setting: the same measure for `COc1ccc(C(=O)/C=C/c2ccc3c(c2)OCCO3)cc1S(N)(=O)=O`: 103% (inactive); for `COc1ccc(C(=O)NNC(=O)CSc2nc3sc4c(c3c(=O)n2-c2ccc(Cl)cc2)CCCC4)cc1`: 80.6% (inactive).
The same measure, in the same setting: to `c1n[nH]cc1-c1nc2ccc3[nH]ncc3c2c2c1CC1(CC2)COC1` belongs 53% (inactive); to `C#CCN(C)CCCOc1ccc(N(CC)C(=O)c2cc(C(C)C)c(O)cc2O)cc1Cl`, 12.6% (inactive).
Same read-out and setting: to `COc1ccc2c(c1)c(-c1cc(N)n3nc(-c4c[nH]c5ccccc45)cc3n1)cn2C` belongs 1.08% (active); to `COc1sc(/C=N/NC(=O)c2[nH]c3ccc(Br)cc3c2-c2ccccc2)cc1Br`, 19.4% (inactive); to `COc1ccc(C(=O)c2cc(C(C)=O)c3c(C)cc(C)cn23)cc1`, 82.9% (inactive).
In the case of `COc1ccc(N=Nc2c(N)nn3c(-c4ccc5c(c4)C=S=C5)ccnc23)cc1`, the growth is 25% (inactive).
Regarding `Cn1cc(-c2cc3nc(-c4cn(C)c5ncccc45)cc(N)n3n2)c2cc(F)ccc21`, the growth was 32.5% (inactive).
The same measure, in the same setting: to `O=C(COc1ccc(/C=C2/C(=O)Nc3ccc(Cl)cc32)cc1)Nc1ccc(Br)cc1` belongs -38.9% (active).
In the case of `Cc1ccc2nc(COc3ccc(C(=O)NNC(=O)Nc4ccc(Cl)c(C(F)(F)F)c4)cc3)[nH]c2c1`, the growth is 18.1% (inactive).
The same measure, in the same setting: to `COc1ccc(N=Nc2c(N)nn3c(-c4ccc(F)cc4)ccnc23)cc1` belongs 82.2% (inactive); to `COc1cc(/C=C/C(=O)c2cnn(-c3cc(=O)[nH]c4ccc(C)cc34)c2C)cc(OC)c1OC`, 5.99% (active).
With `COc1ccc(-c2cc(C(=O)OCc3ccc(Br)cc3)nn2-c2ccc(S(C)(=O)=O)cc2)cc1OC`, the growth was 72.1% (inactive).
Still for that read-out and setting: the same measure for `Cc1ccc(C(=O)Nc2cc(-n3ccnc3)cc(C(F)(F)F)c2)cc1-n1cc(-c2cnc3cccnn23)nn1`: 123% (inactive).
For the compound `COc1cc(/C=C/C(=O)c2ccc(S(=O)(=O)NCCNc3nc(N(C)C)nc(N4CCOCC4)n3)cc2)cc(OC)c1OC`, the growth is -76.5% (active).
Turning to `O=C(N/N=C/c1ccsc1)c1[nH]c2ccc(Br)cc2c1-c1ccccc1`, the growth is -26.1% (active).
With `Cc1[nH]nc2ccc3nc(-c4cnn(CCO)c4)c4c(c3c12)CCCC4`, the growth was 40.4% (inactive).
Still for that read-out and setting: to `CCOC(=O)/C(F)=C/C1CC1C1CCN(C(=O)OC(C)(C)C)CC1` (stereo unspecified) belongs 96.3% (inactive); to `O=C(Nc1nc2ccccc2s1)Nc1ccccc1Cl`, 85.3% (inactive).
Take `C/C(=N\Nc1ccc(C(=O)O)cc1)c1cnn(-c2cc(=O)[nH]c3ccc(C)cc23)c1C`: the growth is 88.8% (inactive).
Regarding `OC1CCC(Cn2c(C(F)(F)F)cc3c(Cl)ncnc32)CC1` (stereo unspecified), the growth is 23.5% (inactive).
Consider `Cc1nn(-c2ccccc2)c2nc(C)n(C(=O)N/N=C/c3ccccc3)c(=O)c12`, for which the growth is 92.7% (inactive).
`COc1cc(CNC(=O)C[C@H](C)CCC=C(C)C)ccc1OCc1cn(-c2ccc(Cl)cc2Cl)nn1`: the growth is 85% (inactive).
For the compound `Clc1ccccc1Nc1nnc(-c2c[nH]c3ccccc23)o1`, the growth is 32.7% (inactive).
